Hit rate of the full screen: of about 310,000 compounds, about 17,000 (5.5%) were called active. Roughly 11% stayed inconclusive and do not appear here. Calls follow the shape of the dose curve; as a rule, active = well fitted inhibition curve with a large enough effect; inconclusive = small, poorly fitted or top-dose-only effect, or effect the other way; inactive = no such curve, though single readings can be large or run the other way. Only a selection was taken, and actives are over-represented in it overall.
biological target: Nuclear receptor ROR-gamma (Mus musculus) (UniProt P51450); assay: qHTS for inhibitors of ROR gamma transcriptional activity; settings: Drosophila S2 Gal4-RORgamma UAS-luciferase reporter, 20 h; series mostly up to 53.6 µM; also: nearly all actives have a fitted effect of over 60% in size
Procedure, shortened: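 Stably transfected Drosophila Schneider cells are the test system, with ROR gamma fused to Gal4 and luciferase under UAS control; luminescence is read after 20 hr of 700 uM copper sulfate induction at ambient temperature.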
% is scaled to controls: 0 for no effect and ±100 for the full control effect; potency is read from the fitted curve at half-maximal effect.

Nuclear receptor ROR-gamma (Mus musculus), sequence (P51450 whole entry, looked up, the tested form may be a part): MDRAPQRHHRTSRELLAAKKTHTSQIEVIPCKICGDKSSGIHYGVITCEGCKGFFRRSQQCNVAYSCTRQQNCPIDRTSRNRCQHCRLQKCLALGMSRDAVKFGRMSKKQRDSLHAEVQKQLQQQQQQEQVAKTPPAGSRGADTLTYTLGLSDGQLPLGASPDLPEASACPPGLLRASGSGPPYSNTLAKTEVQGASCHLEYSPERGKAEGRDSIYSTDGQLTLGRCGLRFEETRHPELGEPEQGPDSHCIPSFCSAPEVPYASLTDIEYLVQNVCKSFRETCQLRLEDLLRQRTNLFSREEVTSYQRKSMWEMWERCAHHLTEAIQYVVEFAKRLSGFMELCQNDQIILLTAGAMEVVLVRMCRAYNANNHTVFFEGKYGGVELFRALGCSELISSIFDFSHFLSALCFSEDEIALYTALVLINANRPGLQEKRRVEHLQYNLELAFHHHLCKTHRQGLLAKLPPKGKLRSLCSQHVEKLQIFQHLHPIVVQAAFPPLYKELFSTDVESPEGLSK

Potency, inactive:
COc1ccccc1N1CC(C(=O)Nc2nnc(SCC(=O)NC(C)C)s2)CC1=O (centres undefined)
Cc1ccc(C(=O)NC2CCN(C(=O)Nc3ccc(F)cc3)CC2)cc1
CC1(C)C2CCC1(CS(=O)(=O)NCCc1c[nH]c3ccccc13)C(=O)C2 (centres undefined)
CCOC(=O)N1CCN(Cc2nc(Cc3cccc(C(F)(F)F)c3)no2)CC1
Cc1cccc(C(=O)N2CCC(c3nc4ccccc4s3)CC2)c1
O=C(Nc1ccc(CN2CCOCC2)cc1)c1cc(Cl)ccc1Cl
CC(CN1CCC(n2nccc2NC(=O)C2CCCC2)CC1)c1ccccc1 (centres undefined)
CC1CC(C)CN(CCCNC(=O)Cn2ncc3c([nH]c4ccccc43)c2=O)C1 (centres undefined)
O=C(NCc1ccc2c(c1)OCO2)C(=O)NCC1OCCN1S(=O)(=O)c1ccc(F)cc1 (centres undefined)
O=C(CN1C(=O)C2C3CCC(C3)C2C1=O)Oc1ccc2ccccc2c1 (centres undefined)
CS(=O)(=O)N(CC(=O)Nc1ccc(F)cc1)C1CCCCC1
CC(C)[C@H](NC(=O)OCc1ccccc1)C(=O)OCc1ccccc1
COc1ccc(OCc2cc(C(=O)NCC3(C)COC3)no2)c(Cl)c1
Cc1cc(C(=O)NCCc2ccc(Cl)cc2)c(C)o1
Cc1cccc(OCC(O)CN2CCN(S(=O)(=O)c3ccc(C)cc3C)CC2)c1 (centres undefined)
Cc1cc(-c2n[nH]c(=S)n2-c2ccc(C)c(C)c2)no1
C/C(=N\NC(=O)NC1CCCCC1)c1ccc(OC(F)F)cc1OC(F)F
CCC(C(=O)OC)n1cnc2scc(-c3ccc(C)cc3)c2c1=O (centres undefined)
O=C(CN(c1cc(C(F)(F)F)ccc1Cl)S(=O)(=O)c1ccccc1)NCc1cccnc1
CCCc1nn(C)c2c(=O)[nH]c(-c3cc(S(N)(=O)=O)ccc3OCC)nc12
Cc1cc(Cl)ccc1C(=O)C1CCCN(C(=O)c2nonc2C)C1 (centres undefined)
CC(C)(C)n1nnnc1C(c1ccccc1F)N1CCN(C(=O)c2ccco2)CC1 (centres undefined)
COCCCn1c(SCC(=O)NC2CCCC2)nnc1-c1ccccc1
CCCCCc1c(C)nc(N2CCN(Cc3ccc4c(c3)OCO4)CC2)[nH]c1=O
COc1ccc(-c2noc(CNC(=O)C(C)Oc3ccccc3)n2)cc1 (centres undefined)
O=C(NC1CCN(C(=S)Nc2ccc(Cl)cc2)CC1)C1CCCCC1
Cc1cccc(NS(=O)(=O)c2cc(Cl)ccc2Cl)n1
O=C(NC1CCCC1)C1CCN(C(=O)Nc2cccc(Cl)c2)CC1
O=C(CCNC(=O)C1CCN(S(=O)(=O)c2ccccc2)CC1)NC1CC1
CCOc1ccc(N(CC(=O)NCCOc2ccccc2OC)S(=O)(=O)c2ccccc2)cc1
O=S(=O)(Nc1ccccc1Br)c1cccs1
Cc1cccc(-c2noc(CCC(=O)NC3CCCC3)n2)c1
CCOC(=O)c1cccc(NC(=O)CN2C(=O)C3CC=CCC3C2=O)c1 (centres undefined)
O=S(=O)(c1cc(Cl)ccc1Cl)N1CCN(Cc2ccco2)CC1
CCn1cc(CN2CCN(CC(C)(C)C)C(CCO)C2)c2ccccc21 (centres undefined)
CCc1nc(Nc2ccc(NC(C)=O)cc2)c2oc3ccccc3c2n1
COc1ccc(Nc2nc(=O)[nH]nc2C)cc1
CCOC(=O)CSc1nnc(CNc2nc(-c3ccccc3)cs2)n1C
C/C(Cc1ccccc1)=N\NC(=O)CNC(=O)c1ccccc1Cl
COc1cc(OC)nc(S(C)(=O)=O)n1
O=C(Cc1c[nH]c2ccccc12)N/N=C/c1cccc(F)c1
O=c1[nH]cnc2c1c(-c1ccccc1)cn2-c1ccc(F)cc1
COc1ccc(Cc2nc(-c3ccccn3)no2)cc1OC
CCNC(=S)N(CCN(CC)CC)Cc1cc2cc3c(cc2[nH]c1=O)OCCO3
O=C(c1cccc(C(=O)N2CCN(c3ccc(F)cc3)CC2)c1)N1CCN(c2ccc(F)cc2)CC1
CCOc1ccc(Nc2nc(Cc3nnc(SCC(=O)NC4CCCC4)n3C)cs2)cc1
COc1ccc(C(=O)NCc2nnc(SCC(=O)Nc3cccc(OC)c3)o2)cc1
Cc1cccc(OC(C)C(=O)N2CCc3ccccc3C2)c1 (centres undefined)
Cc1cccc(NC(=O)c2cccc(C(F)(F)F)c2)c1
CCOC(=O)N1CCN(CC(=O)c2c(C)[nH]c3ccccc23)CC1
O=C(NCCCN1CCOCC1)c1cc(-c2ccccc2F)no1
Cc1ccc(C(=O)NCC(=O)NCc2cc(=O)n(C)c(=O)n2C)cc1
COc1ccccc1N(CC(=O)Nc1ccccc1C(=O)N1CCCC1)S(C)(=O)=O
Cc1cccc(N(C(=O)Cn2nnc(-c3ccc(C)o3)n2)C(C(=O)NC2CCCC2)c2ccncc2)c1 (centres undefined)
O=C(NNC(=O)C(O)c1ccccc1)NC1CCCCC1 (centres undefined)
CCOC(=O)c1ccc(N2C(=O)CC(N(C)Cc3ccccc3)C2=O)cc1 (centres undefined)
N#CNC1=NCN(CCc2ccccc2)CN1
COc1ccc(C(=O)N/N=c2\oc3ccccc3cc2C(N)=O)cc1
O=C(NNS(=O)(=O)c1ccc([N+](=O)[O-])cc1)C1CCCCC1
Cc1ccc(C(=O)NCCNC(=O)c2ccccc2)cc1
COc1ccc(CN(C)C(=O)Cc2ccsc2)c(OC)c1OC
COc1ccccc1N(CC(=O)NC1CCCC1)C(=O)C1(C)CC(=O)N=C2C=CC(C)=CN21 (centres undefined)
O=C(NC12CC3CC(CC(C3)C1)C2)N1CCCC(CO)C1 (centres undefined)
O=C(Cc1ccccc1)Nc1cccc(NC(=O)c2ccccc2)c1
O=C(CCc1ccccc1)NNC(=O)c1ccc(Br)cc1
CCN1CCCC1CNC(=O)c1cc2cc(OC)c(OC)cc2[nH]1 (centres undefined)
COc1ccc(/C=C/C(=O)NC(=S)N2CCCC(C(N)=O)C2)cc1 (centres undefined)
COC(=O)c1c(NC(=O)C(=O)N2CCCCC2)sc2c1CC(C)(C)OC2
CC(c1ccccn1)N(CCN(C)C)C(=S)Nc1ccccc1F (centres undefined)
CC1CCC2CCCCC2N1C(=O)c1cc([N+](=O)[O-])cc([N+](=O)[O-])c1 (centres undefined)
Cc1ccc(S(=O)(=O)NCc2ccc(C(=O)NC3CCC(C)CC3)cc2)cc1 (centres undefined)
Cn1c2c(c(=O)n(C)c1=O)CN(Cc1ccco1)CN2
COc1ccc(-n2cnc3cc(C(=O)NC4CCCC4)ccc32)cc1
COCCCNC(=O)/C(C#N)=C/c1c(N2CCCCCC2)nc2ccccn2c1=O
O=C(CN(Cc1ccc(Br)cc1)S(=O)(=O)c1ccccc1)NCc1ccncc1
Cc1cc(NC(=O)Nc2ccc(Cl)cc2)n(-c2ccccc2)n1
O=C(Nc1cc(-c2nc3ncccc3o2)ccc1Cl)c1ccco1
Cc1cc(N2C(=O)C(O)=C(C(=O)c3ccc(C)o3)C2c2ccc(OCc3ccccc3)cc2)no1 (centres undefined)
COc1cc(/C=N/NC(=O)CNC(=O)c2ccncc2)ccc1OC(C)=O
O=C(NC(Cc1ccc(O)cc1)C(=O)O)/C(=C/c1ccccc1)NC(=O)c1ccccc1 (centres undefined)
CCC(C(=O)NCc1cccnc1)n1nc(C)c2sc3ccccc3c2c1=O (centres undefined)
O=C(NCCOc1ccccc1)c1ccccc1
Cc1ccc(OCC(=O)Nc2ccccc2C(=O)NC2CC2)cc1C

Potency, active:
Cc1ccc(S(=O)(=O)N2CCN(C(=O)CSc3cc(C)ccc3C)CC2)c(C)c1 3.16 µM
COc1ccc(-c2nnc(NC(=O)CS(=O)(=O)c3ccc(Cl)cc3)o2)c(OC)c1 17.8 µM
COC(=O)c1sc(NC(=O)c2csc3c2CCCC3)nc1C 35.5 µM
COc1ccc(CS(=O)/C(Cl)=C(/Cl)C(=O)Nc2ccc(OC)nc2)cc1 (centres undefined) 1.12 µM
COc1ccc(Cl)cc1C(=O)NNC(=S)NC(=O)/C=C/c1ccco1 3.98 µM
O=C(/C=C/c1ccc(F)cc1)NC(=S)NNC(=O)c1cccnc1 11.2 µM
COc1ccc(N2C(=O)C3C(C2=O)C(C(=O)c2ccccc2)N2CCCC32)cc1 (centres undefined) 11.2 µM
Cc1ccc(C(=O)Nc2nnc(C3=COCCO3)o2)cc1C 0.282 µM
O=C(Nc1ccn(Cc2ccccc2)n1)c1n[nH]c([N+](=O)[O-])c1Cl 7.08 µM
COc1ccccc1NC(=O)CCSc1nnc(-c2ccc(O)cc2)o1 14.1 µM
Cc1ccc(C(=O)CSc2ccccc2C(=O)O)cc1 10 µM
CCn1c2ccccc2c2cc(NC(=S)N3CCOCC3)ccc21 3.16 µM
CCc1ccc(NC2Nc3cc(C)nn3S2)cc1 (centres undefined) 1.58 µM
CCN1CCN(C(c2cccnc2)c2cc(Cl)c3cccnc3c2O)CC1 (centres undefined) 2.82 µM
CC(C)c1ccc(N2CCN(C(=O)c3ccccc3NC(=O)/C=C(\C(=O)O)c3ccccc3)CC2)cc1 3.16 µM
CCOc1ccc(NC(=S)N2CCCCCC2)cc1 7.08 µM
COc1ccccc1C(=O)NC(=S)Nc1ccccc1N1CCCCC1 3.98 µM
O=[N+]([O-])c1cccc(/C([O-])=C(/C(=S)Nc2ccccc2F)[n+]2ccccc2)c1 12.6 µM
CCOC(=O)c1c(NC(=S)NC(=O)/C=C/c2cccs2)sc(C)c1C 1.26 µM
CC(NCc1nc2ccccc2n1C)C12CC3CC(CC(C3)C1)C2 (centres undefined) 5.01 µM
COc1ccc(CCNC(=S)NC(=O)/C=C/c2ccc(C)cc2)cc1OC 3.16 µM
CCN(CC(=O)Nc1ccc(Cl)c(S(=O)(=O)N(C)C)c1)Cc1nc2ccccc2c(=O)[nH]1 12.6 µM

Activity change, negative = inhibition, inactive:
Cc1ccc(NC(=O)NC(=O)c2ccccc2)cc1F 8.25% [at 1.91 µM]
Cc1cc2c(c(=O)n1Cc1ccccc1)C1O[C@](CCCCN3C(=O)c4ccccc4C3=O)(Cc3ccccc31)O2 18.4% [at 10 µM]
O=C(NCCNc1ccc([N+](=O)[O-])cc1Cl)c1ccccc1F -13.1% [at 1.91 µM]
O=C(NCc1ccc2c(c1)OCO2)c1cc(F)c(F)cc1Cl -6.24% [at 1.91 µM]

From PubChem BioAssay AID2551 (National Center for Advancing Translational Sciences (NCATS), 2010)
